# Experimental data published in PubChem BioAssay (NCI).
# This is part of a sample that, as a whole, favours compounds with a hit. Of some 79,000 tested, about 15% had one in any assay. The source made the active and inactive calls. Cut-off read from the data, not from the text of the source: active = growth inhibition above about 70%; inactive = the rest.
# Test: NCI Yeast Anticancer Drug Screen. Data for the rad50 strain (AID 155);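 note: 0% = growth of vehicle-only cultures of the same strain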
# Details: S. cerevisiae rad50 strain growth inhibition; at 33.0 µM; stronger effect = higher value
# How it was run: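 A DNA repair-deficient yeast mutant serves as the test organism; compound-induced growth inhibition is calculated against vehicle-treated cells.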
row,Compound,growth inhibition
1,C=CCC1=C(C)C(OC(=O)/C=C/c2ccccc2)CC1=O (stereo not drawn),8% (inactive)
2,NNc1c(F)c(F)cc(F)c1F,-15% (inactive)
3,COP(=O)(OC)/C(=C\C1=CN(C(c2ccccc2)(c2ccccc2)c2ccccc2)CN1)NC=O,73% (active)
4,COC(=O)c1cc(-c2ccc(C)cc2)[nH]c(=O)c1C#N,-4% (inactive)

# Same assay, conditions: S. cerevisiae rad50 strain growth inhibition; at 50.0 µM (retest, dose inferred, filed as 5.0); stronger effect = higher value
row,Compound,growth inhibition
1,CCOP(=O)(OCC)C(Cc1ccccc1)N=C(c1ccccc1)c1ccccc1 (stereo not drawn),7% (inactive)
2,CCc1ncnc2cc(OCC3CO3)c(OC)cc12 (stereo not drawn),92% (active)
3,CCOC(=O)[C@H]1Nc2ccccc2C2c3ccccc3CC21 (stereo partly drawn),91% (active)
4,O=CNc1ccc2c(c1)C(=O)c1ccccc1-2,75% (active)
5,CCOc1ccc2c(c1)c(CC(=O)O)cn2C,94% (active)
6,OC1CSCCCSCCSCCCSC1,-14% (inactive)
7,N#Cc1c(N)[nH]c2ccc(Sc3ccccc3)cc12,44% (inactive)
8,Cc1ccc(-c2ccc(Nc3c4ccccc4nc4ccccc34)cc2)cn1,97% (active)
9,c1ccc2c(c1)NC(NC1Nc3ccccc3N1)N2,67% (inactive)
10,OC(COc1cccc2ccccc12)CN1CCOCC1 (stereo not drawn),78% (active)
11,CCC/C(Cl)=N\OC(=O)Nc1ccc(Br)cc1,99% (active)
12,COc1ccc(/C=C2\SC(=S)N(/C=C/c3nc4ccccc4[nH]c3=O)C2=O)cc1OC,46% (inactive)
13,O=C(NNc1ccnc2cc(Cl)ccc12)/C(=C\c1ccccc1Cl)NC(=O)c1ccccc1,-18% (inactive)
14,CSC1=NNC(SC)=NN1,41% (inactive)
15,Cc1c(C2=C(Br)C(=O)N(C)C2=O)c(=O)n(C)c(=O)n1C,55% (inactive)
16,NCCNc1ccc(NCCN)c2c1C(=O)c1c(O)ccc(O)c1C2=O,84% (active)
17,Cn1c(=O)c(-c2ccccc2)c(N=[N+]=[N-])c2ccccc21,94% (active)
18,CCCCCCCCCCCCCCCCCCOCC(O)COP(=O)(O)OCC1OC(n2cc(F)c(=O)[nH]c2=O)CC1O (stereo not drawn),99% (active)
19,CCS(=O)(=O)c1ccc(/C=C/C=N/NC(=S)NCC(C)C)cc1,-7% (inactive)
20,CCC(=O)Oc1c(Cl)cc(Cl)c2ccccc12,-53% (inactive)

row,Compound,growth inhibition
1,COc1cc2c3c(cccc3c1)C(=O)N(CCN(C)C)C2=O,77% (active)
2,CN(C)c1ccc(C(C#N)=C(C#N)C#N)cc1,70% (active)
3,O=C(CCCN1CCC2(CC1)CC(=O)N(N1CCCCCC1)C2=O)c1ccc(F)cc1,46% (inactive)
4,O=C1C2C(C(=O)N1c1ccc(OCc3ccccc3)cc1)C1c3ccccc3C2C2CCCCN21 (stereo not drawn),50% (inactive)
5,CCN(CC)CCC(=O)c1ccc(Oc2ccc(F)cc2)cc1,82% (active)
6,O=Nc1c(NO)ccc2nn(-c3ccccc3)nc12,99% (active)
7,CC(=O)SCCC[Si](C)(C)CCCSC(C)=O,51% (inactive)
8,O=C(O)C1CCCCC1c1c2ccc(=O)c(O)c-2oc2c(O)c(O)ccc12 (stereo not drawn),77% (active)
9,Cc1ccc(NN(NC(=O)OC(C)C)C(=O)OC(C)C)cc1,35% (inactive)
10,O=C1c2ccccc2C(=O)c2cc(CBr)ccc21,90% (active)
11,Cc1c(C(Cc2ccccc2N(C)C(=O)/C=C\C(=O)O)c2c[nH]c3ccccc23)c2ccccc2n1C (stereo not drawn),-12% (inactive)
12,CC(C)/C(Cl)=N\OC(=O)Nc1ccc(F)cc1,48% (inactive)
13,O=C1OC(=O)C2CCCC3CCCC1C32 (stereo not drawn),97% (active)
14,CCOC(=O)C(NC(=O)c1ccccc1)(N1CCN(c2cc3c(cc2F)c(=O)c(C(=O)O)cn3C2CC2)CC1)C(F)(F)F (stereo not drawn),76% (active)
15,COc1ccc(NC(=S)N/N=C(\c2ccccc2)c2ccccn2)cc1,89% (active)
16,C=CCC1=C(C)C(OC(=O)/C=C/c2ccccc2)CC1=O (stereo not drawn),19% (inactive)
17,NNc1c(F)c(F)cc(F)c1F,8% (inactive)
18,COP(=O)(OC)/C(=C\C1=CN(C(c2ccccc2)(c2ccccc2)c2ccccc2)CN1)NC=O,-15% (inactive)
19,COC(=O)c1cc(-c2ccc(C)cc2)[nH]c(=O)c1C#N,9% (inactive)
